Measured values taken from article PMC7862700, “An all-to-all approach to the identification of sequence-specific readers for epigenetic DNA modifications on cytosine”.

Experiments:
Experiment in all cases: DAPPL (digital affinity profiling via proximity ligation, sequencing); 10 mM Tris-HCl pH 7.5, 50 mM NaCl, 1 mM DTT, 4% glycerol, room temperature, 30 min; GST-TFs on glutathione beads, 16-mer random dsDNA library, 0.1% formaldehyde crosslink after washing; high values mean tight binding
Conditions in all cases: protein: recombinant; tags: N-terminal GST; dsDNA, one strand shown
ELK1 = biological target: T1, ELK1 (Homo sapiens, UniProt P19419 1-428)
T1 sequence: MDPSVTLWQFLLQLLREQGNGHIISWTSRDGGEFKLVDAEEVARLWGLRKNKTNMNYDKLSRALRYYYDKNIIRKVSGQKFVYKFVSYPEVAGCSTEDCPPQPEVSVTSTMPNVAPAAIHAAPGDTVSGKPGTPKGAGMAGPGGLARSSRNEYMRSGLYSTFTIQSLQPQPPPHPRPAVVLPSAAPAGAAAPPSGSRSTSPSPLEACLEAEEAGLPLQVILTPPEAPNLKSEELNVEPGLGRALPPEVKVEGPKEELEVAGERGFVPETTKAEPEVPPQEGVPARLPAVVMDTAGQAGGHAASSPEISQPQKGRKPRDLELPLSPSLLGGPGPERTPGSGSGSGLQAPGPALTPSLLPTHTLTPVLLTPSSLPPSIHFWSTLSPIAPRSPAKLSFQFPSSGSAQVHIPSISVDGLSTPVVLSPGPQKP
Procedure, shortened: (§1)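 GST fusions of human transcription factors were expressed in yeast and captured with glutathione beads. Once given DNA barcodes and pooled alongside a tag-only sample, they were incubated for 30 min at room temperature with 200 nmole of a random double-stranded 16-mer DNA library in Tris/NaCl/DTT/glycerol buffer, then washed, crosslinked (0.1% formaldehyde), proximity-ligated, PCR-amplified and sequenced on an Illumina NextSeq500. The binding signal of each hexamer is its read frequency for a factor divided by its frequency for the tag-only sample.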

ELF1 = ELF1 (Homo sapiens, UniProt P32519 1-619)
Chain of ELF1 (P32519 whole entry): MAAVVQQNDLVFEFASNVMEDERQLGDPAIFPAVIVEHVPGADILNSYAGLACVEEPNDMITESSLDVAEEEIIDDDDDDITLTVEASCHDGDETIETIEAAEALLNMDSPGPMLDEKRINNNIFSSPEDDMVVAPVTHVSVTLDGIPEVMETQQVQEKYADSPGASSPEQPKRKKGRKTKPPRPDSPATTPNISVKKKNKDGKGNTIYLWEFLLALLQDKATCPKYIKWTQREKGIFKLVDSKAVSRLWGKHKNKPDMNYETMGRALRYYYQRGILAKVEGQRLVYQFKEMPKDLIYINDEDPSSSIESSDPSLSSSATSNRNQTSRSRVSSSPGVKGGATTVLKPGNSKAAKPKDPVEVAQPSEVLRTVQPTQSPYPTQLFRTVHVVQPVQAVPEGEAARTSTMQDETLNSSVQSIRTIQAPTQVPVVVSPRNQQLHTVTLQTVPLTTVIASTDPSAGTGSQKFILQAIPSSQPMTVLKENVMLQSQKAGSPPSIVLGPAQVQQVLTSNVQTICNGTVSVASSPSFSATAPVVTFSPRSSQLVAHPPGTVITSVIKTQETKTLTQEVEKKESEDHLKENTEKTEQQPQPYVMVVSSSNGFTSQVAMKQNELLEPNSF
Procedure, shortened: as §1

EHF = biological target: T2, EHF (Homo sapiens, UniProt Q9NZC4 1-300)
T2 sequence: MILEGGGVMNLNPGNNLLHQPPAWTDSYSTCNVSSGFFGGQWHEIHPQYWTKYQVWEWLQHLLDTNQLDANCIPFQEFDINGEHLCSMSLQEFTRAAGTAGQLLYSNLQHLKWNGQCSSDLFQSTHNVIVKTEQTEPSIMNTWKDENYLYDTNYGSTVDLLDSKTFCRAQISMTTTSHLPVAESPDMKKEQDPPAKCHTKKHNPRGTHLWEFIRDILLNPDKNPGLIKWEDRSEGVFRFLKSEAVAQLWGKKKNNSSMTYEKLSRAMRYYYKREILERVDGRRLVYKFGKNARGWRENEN
Procedure, shortened: as §1

ETV5 = ETV5 (Homo sapiens, UniProt P41161 1-510)
Chain of ETV5 (P41161 whole entry): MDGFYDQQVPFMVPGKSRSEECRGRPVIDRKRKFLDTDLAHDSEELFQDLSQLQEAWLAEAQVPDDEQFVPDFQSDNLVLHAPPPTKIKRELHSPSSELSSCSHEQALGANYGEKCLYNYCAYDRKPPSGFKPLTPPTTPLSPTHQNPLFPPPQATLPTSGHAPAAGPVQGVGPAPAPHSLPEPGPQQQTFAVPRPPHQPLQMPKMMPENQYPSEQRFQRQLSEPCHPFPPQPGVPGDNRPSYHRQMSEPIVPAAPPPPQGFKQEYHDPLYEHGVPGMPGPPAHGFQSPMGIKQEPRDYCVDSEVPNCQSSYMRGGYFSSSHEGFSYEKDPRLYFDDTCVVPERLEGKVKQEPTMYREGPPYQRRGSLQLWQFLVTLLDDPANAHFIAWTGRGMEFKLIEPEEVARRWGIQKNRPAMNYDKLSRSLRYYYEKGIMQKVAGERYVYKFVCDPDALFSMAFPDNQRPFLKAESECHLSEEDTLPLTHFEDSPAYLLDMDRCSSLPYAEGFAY
Procedure, shortened: as §1

ELF4 = ELF4 (Homo sapiens, UniProt Q99607 1-663)
Chain of ELF4 (Q99607 whole entry): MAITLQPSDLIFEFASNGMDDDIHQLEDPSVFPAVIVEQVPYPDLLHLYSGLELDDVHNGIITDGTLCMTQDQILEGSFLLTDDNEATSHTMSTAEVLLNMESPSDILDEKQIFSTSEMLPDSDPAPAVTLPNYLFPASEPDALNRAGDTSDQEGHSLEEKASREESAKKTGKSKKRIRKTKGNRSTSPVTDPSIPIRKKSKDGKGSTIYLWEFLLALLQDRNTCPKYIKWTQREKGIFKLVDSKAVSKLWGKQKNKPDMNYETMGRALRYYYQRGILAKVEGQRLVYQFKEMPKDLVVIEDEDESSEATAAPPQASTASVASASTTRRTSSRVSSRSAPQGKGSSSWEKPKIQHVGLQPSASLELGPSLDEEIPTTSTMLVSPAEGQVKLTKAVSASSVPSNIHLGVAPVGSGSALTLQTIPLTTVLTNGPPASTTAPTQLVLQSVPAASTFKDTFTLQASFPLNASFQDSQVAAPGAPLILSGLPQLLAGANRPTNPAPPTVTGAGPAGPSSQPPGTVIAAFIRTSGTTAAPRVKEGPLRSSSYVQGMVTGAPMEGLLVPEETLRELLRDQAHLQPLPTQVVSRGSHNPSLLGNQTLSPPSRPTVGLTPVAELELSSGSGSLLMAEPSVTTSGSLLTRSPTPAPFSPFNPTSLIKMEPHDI
Procedure, shortened: as §1

ELK4 = biological target: T3, ELK4 (Homo sapiens, UniProt P28324-2 1-405)
T3 sequence: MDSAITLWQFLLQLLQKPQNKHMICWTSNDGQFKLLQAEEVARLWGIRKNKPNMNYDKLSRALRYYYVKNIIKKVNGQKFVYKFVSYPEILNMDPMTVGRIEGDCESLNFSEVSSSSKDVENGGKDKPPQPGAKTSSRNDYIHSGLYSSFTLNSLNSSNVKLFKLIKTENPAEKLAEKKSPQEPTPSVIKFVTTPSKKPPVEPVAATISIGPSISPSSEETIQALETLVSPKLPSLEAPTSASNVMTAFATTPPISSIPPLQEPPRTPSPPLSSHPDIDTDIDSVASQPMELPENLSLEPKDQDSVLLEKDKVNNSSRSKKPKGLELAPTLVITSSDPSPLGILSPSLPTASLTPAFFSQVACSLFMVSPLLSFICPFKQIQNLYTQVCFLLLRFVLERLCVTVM
Procedure, shortened: as §1

ETV1 = ETV1 (Homo sapiens, UniProt P50549 1-477)
Chain of ETV1 (P50549 whole entry): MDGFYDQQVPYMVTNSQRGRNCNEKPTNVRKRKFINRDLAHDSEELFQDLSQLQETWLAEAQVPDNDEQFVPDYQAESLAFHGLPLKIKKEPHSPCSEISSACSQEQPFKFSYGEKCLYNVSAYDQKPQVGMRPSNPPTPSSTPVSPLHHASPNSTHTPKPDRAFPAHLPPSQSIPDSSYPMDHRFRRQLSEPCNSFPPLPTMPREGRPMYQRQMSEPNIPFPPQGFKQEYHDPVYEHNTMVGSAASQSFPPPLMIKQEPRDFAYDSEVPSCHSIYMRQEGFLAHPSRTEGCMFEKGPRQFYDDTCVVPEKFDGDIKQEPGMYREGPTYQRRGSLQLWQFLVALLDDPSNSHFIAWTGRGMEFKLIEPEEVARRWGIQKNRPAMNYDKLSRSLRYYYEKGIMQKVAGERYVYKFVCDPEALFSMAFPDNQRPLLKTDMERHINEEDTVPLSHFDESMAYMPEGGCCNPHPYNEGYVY
Procedure, shortened: as §1

ETV7 = biological target: T4, ETV7 (Homo sapiens, UniProt Q9Y603 1-341)
T4 sequence: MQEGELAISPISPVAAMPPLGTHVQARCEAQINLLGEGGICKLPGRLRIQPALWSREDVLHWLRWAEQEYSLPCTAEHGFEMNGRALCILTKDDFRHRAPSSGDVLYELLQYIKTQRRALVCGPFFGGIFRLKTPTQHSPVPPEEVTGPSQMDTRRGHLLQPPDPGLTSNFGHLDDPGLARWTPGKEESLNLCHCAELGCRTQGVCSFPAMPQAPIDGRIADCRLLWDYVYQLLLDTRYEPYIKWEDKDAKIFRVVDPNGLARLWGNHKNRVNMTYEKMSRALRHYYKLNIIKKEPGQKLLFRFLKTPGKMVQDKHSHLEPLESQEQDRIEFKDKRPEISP
Procedure, shortened: as §1

ETV3 = biological target: T5, ETV3 (Homo sapiens, UniProt P41162-2 1-143)
T5 sequence: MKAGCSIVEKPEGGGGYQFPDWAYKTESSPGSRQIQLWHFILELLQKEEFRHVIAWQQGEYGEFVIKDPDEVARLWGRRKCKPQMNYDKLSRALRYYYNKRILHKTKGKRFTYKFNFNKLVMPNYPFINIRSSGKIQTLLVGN
Procedure, shortened: as §1

GABPA = biological target: T6, GABPA (Homo sapiens, UniProt Q06546 1-454)
T6 sequence: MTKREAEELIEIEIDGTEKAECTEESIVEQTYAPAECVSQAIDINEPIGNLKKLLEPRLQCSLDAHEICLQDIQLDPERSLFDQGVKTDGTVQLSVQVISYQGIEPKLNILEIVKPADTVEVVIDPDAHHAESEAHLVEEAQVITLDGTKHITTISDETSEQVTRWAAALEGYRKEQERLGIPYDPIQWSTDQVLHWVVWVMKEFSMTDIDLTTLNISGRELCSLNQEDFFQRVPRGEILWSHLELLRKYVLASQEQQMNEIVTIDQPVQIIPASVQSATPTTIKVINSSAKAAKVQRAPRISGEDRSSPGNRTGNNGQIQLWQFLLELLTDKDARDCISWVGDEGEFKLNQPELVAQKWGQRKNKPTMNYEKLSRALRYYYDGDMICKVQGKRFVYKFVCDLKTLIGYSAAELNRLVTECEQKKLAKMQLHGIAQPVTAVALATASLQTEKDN
Procedure, shortened: as §1

ERG = biological target: T7, ERG (Homo sapiens, UniProt P11308 1-479)
T7 sequence: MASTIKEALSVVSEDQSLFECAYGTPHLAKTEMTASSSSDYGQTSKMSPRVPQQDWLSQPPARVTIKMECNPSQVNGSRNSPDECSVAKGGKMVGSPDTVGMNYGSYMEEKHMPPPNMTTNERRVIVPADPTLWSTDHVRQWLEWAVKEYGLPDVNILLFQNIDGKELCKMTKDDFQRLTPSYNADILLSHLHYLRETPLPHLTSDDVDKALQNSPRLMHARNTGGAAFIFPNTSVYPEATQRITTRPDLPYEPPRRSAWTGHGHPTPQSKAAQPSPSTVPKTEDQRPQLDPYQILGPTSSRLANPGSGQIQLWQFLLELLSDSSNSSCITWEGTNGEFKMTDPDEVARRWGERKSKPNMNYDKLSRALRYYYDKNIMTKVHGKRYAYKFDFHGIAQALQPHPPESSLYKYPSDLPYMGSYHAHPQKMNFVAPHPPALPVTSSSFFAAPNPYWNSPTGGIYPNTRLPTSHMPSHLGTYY
Procedure, shortened: as §1

SPIB = SPIB (Homo sapiens, UniProt Q01892 1-262)
Chain of SPIB (Q01892 whole entry): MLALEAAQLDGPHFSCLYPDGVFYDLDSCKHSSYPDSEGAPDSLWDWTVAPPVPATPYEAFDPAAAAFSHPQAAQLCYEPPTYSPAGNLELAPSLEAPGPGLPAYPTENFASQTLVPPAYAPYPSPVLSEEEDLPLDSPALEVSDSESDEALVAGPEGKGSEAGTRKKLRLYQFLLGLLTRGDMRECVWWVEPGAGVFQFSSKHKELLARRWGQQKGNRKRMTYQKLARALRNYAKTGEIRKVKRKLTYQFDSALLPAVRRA
Procedure, shortened: as §1

FEV = biological target: T8, FEV (Homo sapiens, UniProt Q99581 1-238)
T8 sequence: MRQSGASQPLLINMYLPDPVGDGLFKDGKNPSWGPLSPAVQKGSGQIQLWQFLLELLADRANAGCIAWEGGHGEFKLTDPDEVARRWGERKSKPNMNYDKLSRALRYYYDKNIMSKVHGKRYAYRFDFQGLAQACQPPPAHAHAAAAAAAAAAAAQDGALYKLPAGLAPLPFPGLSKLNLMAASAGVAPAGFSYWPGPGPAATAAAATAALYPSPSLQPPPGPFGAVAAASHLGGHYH
Procedure, shortened: as §1

ELF3 = biological target: T9, ELF3 (Homo sapiens, UniProt P78545 1-371)
T9 sequence: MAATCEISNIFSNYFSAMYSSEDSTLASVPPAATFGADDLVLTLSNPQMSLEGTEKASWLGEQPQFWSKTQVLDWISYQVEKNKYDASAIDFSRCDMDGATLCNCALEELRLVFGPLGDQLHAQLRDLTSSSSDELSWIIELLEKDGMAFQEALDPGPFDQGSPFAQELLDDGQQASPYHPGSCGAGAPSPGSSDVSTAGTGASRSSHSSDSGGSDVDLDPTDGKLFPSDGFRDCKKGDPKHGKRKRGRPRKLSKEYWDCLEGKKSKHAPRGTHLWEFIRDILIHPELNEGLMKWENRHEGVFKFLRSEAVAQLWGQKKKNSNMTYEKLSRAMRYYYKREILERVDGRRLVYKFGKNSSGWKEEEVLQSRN
Procedure, shortened: as §1

ERF = biological target: T10, ERF (Homo sapiens, UniProt P50548 1-548)
T10 sequence: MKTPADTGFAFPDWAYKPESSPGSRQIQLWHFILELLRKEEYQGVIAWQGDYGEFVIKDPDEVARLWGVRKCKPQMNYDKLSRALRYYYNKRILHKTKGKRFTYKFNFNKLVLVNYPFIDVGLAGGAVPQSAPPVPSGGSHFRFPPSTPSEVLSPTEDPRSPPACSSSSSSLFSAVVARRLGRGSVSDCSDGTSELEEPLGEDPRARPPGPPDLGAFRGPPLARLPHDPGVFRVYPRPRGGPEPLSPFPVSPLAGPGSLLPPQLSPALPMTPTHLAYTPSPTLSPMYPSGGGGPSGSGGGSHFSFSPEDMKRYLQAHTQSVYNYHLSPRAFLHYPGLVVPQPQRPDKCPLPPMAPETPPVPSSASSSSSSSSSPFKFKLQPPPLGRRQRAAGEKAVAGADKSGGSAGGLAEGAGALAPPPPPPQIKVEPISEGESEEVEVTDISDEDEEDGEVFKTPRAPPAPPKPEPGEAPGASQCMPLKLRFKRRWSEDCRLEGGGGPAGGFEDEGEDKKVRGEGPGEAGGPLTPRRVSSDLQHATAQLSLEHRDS
Procedure, shortened: as §1

ETV3L = biological target: T11, ETV3L (Homo sapiens, UniProt Q6ZN32 1-361)
T11 sequence: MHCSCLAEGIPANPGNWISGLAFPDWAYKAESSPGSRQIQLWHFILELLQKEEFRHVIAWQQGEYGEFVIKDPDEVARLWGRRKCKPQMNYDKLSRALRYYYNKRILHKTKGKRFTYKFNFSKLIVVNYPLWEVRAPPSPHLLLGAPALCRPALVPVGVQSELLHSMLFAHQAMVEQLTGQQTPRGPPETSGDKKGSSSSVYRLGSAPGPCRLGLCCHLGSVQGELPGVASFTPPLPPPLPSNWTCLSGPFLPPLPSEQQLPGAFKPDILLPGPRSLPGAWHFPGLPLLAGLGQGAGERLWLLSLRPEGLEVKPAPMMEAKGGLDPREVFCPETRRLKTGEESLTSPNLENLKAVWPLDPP
Procedure, shortened: as §1

SPDEF = biological target: T12, SPDEF (Homo sapiens, UniProt O95238 1-335)
T12 sequence: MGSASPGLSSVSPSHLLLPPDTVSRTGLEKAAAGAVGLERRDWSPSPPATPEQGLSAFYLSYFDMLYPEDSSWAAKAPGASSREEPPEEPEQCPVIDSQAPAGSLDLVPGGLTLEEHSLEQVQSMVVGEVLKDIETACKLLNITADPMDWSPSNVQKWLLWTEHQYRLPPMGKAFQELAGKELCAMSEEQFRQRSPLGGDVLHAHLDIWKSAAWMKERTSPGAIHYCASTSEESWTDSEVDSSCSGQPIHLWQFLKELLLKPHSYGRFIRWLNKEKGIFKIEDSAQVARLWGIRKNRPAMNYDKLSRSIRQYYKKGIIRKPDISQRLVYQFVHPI
Procedure, shortened: as §1

ETV6 = ETV6 (Homo sapiens, UniProt P41212 1-452)
Chain of ETV6 (P41212 whole entry): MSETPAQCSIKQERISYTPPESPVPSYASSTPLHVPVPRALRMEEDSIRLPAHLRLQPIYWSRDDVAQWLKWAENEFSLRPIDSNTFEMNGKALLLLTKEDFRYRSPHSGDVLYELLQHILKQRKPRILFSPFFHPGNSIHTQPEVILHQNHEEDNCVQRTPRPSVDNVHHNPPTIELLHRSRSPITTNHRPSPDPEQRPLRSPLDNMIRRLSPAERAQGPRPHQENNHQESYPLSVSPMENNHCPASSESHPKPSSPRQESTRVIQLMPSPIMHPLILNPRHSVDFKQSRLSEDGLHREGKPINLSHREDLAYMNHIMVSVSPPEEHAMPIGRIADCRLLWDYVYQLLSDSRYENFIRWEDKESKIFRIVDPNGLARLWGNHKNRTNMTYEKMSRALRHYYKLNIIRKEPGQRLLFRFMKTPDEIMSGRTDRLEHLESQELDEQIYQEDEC
Procedure, shortened: as §1

Sequence | binding signal (ELK1) | binding signal (ELF1) | binding signal (EHF) | binding signal (ETV5) | binding signal (ELF4) | binding signal (ELK4) | binding signal (ETV1) | binding signal (ETV7) | binding signal (ETV3) | binding signal (GABPA) | binding signal (ERG) | binding signal (SPIB) | binding signal (FEV) | binding signal (ELF3) | binding signal (ERF) | binding signal (ETV3L) | binding signal (SPDEF) | binding signal (ETV6)
TAGCGT | 1 fold enrichment (6-mer frequency, TF over GST control) | 1.02 fold enrichment (6-mer frequency, TF over GST control) | 1 fold enrichment (6-mer frequency, TF over GST control) | 1.03 fold enrichment (6-mer frequency, TF over GST control) | 1.02 fold enrichment (6-mer frequency, TF over GST control) | 1.07 fold enrichment (6-mer frequency, TF over GST control) | 1.03 fold enrichment (6-mer frequency, TF over GST control) | 1 fold enrichment (6-mer frequency, TF over GST control) | 1.04 fold enrichment (6-mer frequency, TF over GST control) | – | – | – | – | – | – | – | – | –
CATAAT | – | 1.02 fold enrichment (6-mer frequency, TF over GST control) | 1.13 fold enrichment (6-mer frequency, TF over GST control) | 1.09 fold enrichment (6-mer frequency, TF over GST control) | 1.01 fold enrichment (6-mer frequency, TF over GST control) | 1.03 fold enrichment (6-mer frequency, TF over GST control) | 1.05 fold enrichment (6-mer frequency, TF over GST control) | 1.02 fold enrichment (6-mer frequency, TF over GST control) | – | 1.01 fold enrichment (6-mer frequency, TF over GST control) | 1.1 fold enrichment (6-mer frequency, TF over GST control) | 1.04 fold enrichment (6-mer frequency, TF over GST control) | 1.01 fold enrichment (6-mer frequency, TF over GST control) | 1.01 fold enrichment (6-mer frequency, TF over GST control) | 1.02 fold enrichment (6-mer frequency, TF over GST control) | 1.01 fold enrichment (6-mer frequency, TF over GST control) | 1 fold enrichment (6-mer frequency, TF over GST control) | 1.07 fold enrichment (6-mer frequency, TF over GST control)
